Shown are actives, neighbours in structure and some others; about 1.3% of the full set was active somewhere.
EPAC1 agonist = qHTS for Agonist of cAMP-regulated guanine nucleotide exchange factor 3 (EPAC1): primary screen; EPAC1 agonist qHTS, biochemical assay; response scale: 100% = response to 6.5 mM cAMP; Potency, µM (series often up to 154 µM), for inactives: top-dose activation, usual class: activators; Rap guanine nucleotide exchange factor 3 (Homo sapiens), O95398; actives 0.073% (n = 360,000); note: nearly all actives have a fitted effect of over 60% in size
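Nucleotide exchange by EPAC1 (100 nM) on Rap1B–BODIPY-GDP (250 nM) in the presence of 50 uM GDP is tracked fluorescently at 480/540 nm over 30 min. Signals are normalized to a 6.5 mM cAMP control.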
EPAC2 antag = qHTS for Antagonist of cAMP-regulated guanine nucleotide exchange factor 2 (EPAC2): primary screen; actives 0.18% (n = 360,000); EPAC2 GEF exchange of Rap1B-BODIPY-GDP, fluorescence; Rap guanine nucleotide exchange factor 4 (Homo sapiens), Q8WZA2; AID 720708, 2013; Potency, µM (series often up to 114 µM), for inactives: at the highest dose activity, negative = inhibition, most hits filed as inhibitors; note: % is set by controls: 0 for no effect and ±100 for the full control effect; nearly all actives have a fitted effect of over 45% in size
EPAC1 antagonist = qHTS for Antagonist of cAMP-regulated guanine nucleotide exchange factor 3 (EPAC1): primary screen; actives 0.14% (n = 360,000); Rap guanine nucleotide exchange factor 3 (Homo sapiens), O95398; Potency, µM (doses to about 115 µM), inactives show at the highest dose activity change, negative = inhibition, most hits filed as inhibitors; EPAC1 GEF assay, Rap1b-BODIPY-GDP exchange fluorescence;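 note: plate controls were vehicle for no effect and positive control for full effect; nearly all actives have a fitted effect of over 50% in size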
EPAC2 agonist = qHTS for Agonist of cAMP-regulated guanine nucleotide exchange factor 4 (EPAC2): primary screen; AID 720711, 2013; Potency, µM (top dose mostly 154 µM), for inactives: top-dose activation, hits mostly activators; actives 0.079% (n = 360,000); EPAC2 activation, biochemical qHTS; response scale: 100% = 6.5 mM cAMP response; note: nearly all actives have a fitted effect of over 50% in size
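Fluorescence exchange assay: 100 nM EPAC2 with 250 nM RAP1B-BODIPY-GDP and 50 uM GDP; compounds tested as a concentration-titration series (qHTS). Loss of Rap1-bound BODIPY-GDP fluorescence read at 480/540 nm; data normalized to 6.5 mM cAMP.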
ALOX12 inh = Primary qHTS assay for inhibitors of human arachidonate 12S-lipoxygenase (ALOX12): Round 2 | Polyunsaturated fatty acid lipoxygenase ALOX12 (Homo sapiens), P18054 | Potency, µM (highest dose often 108 µM), inactives show at the top dose activity change, negative = inhibition, usual class: inhibitors | purified 12hLO, xylenol orange hydroperoxide absorbance | actives 1.1% (n = 580,000); note: % is set by controls: 0 for no effect and ±100 for the full control effect
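Purified human 12hLO at 150 nM in 25 mM Hepes, 0.01% Triton X-100, pH 7.0, preincubated 15 min at room temperature with compound. Reaction started with 40 uM arachidonic acid, 30 min at room temperature. Hydroperoxide measured by Fe-xylenol orange, 573/405 nm absorbance ratio.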
USP1-UAF1 inh = Inhibitors of USP1/UAF1: Primary Screen | Ubiquitin carboxyl-terminal hydrolase 1 (Homo sapiens), O94782 | recombinant USP1/UAF1, Ub-Rhodamine cleavage fluorescence | Potency, µM (top dose mostly 57.1 µM), for inactives: at the highest dose activity change, negative = inhibition, most hits filed as inhibitors | actives 0.23% (n = 390,000) | AID 743255, 2014; note: % is set by controls: 0 for no effect and ±100 for the full control effect; nearly all actives have a fitted effect of over 60% in size
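Step one: compound is pinned into 1nM USP1/UAF1 in HEPES pH 7.8 buffer with TCEP. Step two: 15 min room-temperature incubation. Step three: Ub-Rho (150nM final) starts cleavage, tracked by fluorescence over six one-minute reads.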
Starred values were filed as active, the others as inactive; ? = inconclusive; . = not tested or not shown; [ ] = remark or other dose. Calls come from the whole dose curve; as a rule, active = well fitted curve in the direction sought with a large enough effect; inconclusive = small, poorly fitted or top-dose-only effect, or another doubt; inactive = no such curve, though single readings can be large; an effect the other way counts as inactive or inconclusive. Potency is the fitted concentration of half-maximal effect.

SMILES	EPAC1 agonist	EPAC2 antag	EPAC1 antagonist	EPAC2 agonist	ALOX12 inh	USP1-UAF1 inh
CS/C(Nc1cc(Cl)ccc1Cl)=C(/C#N)C(=O)c1ccco1	-9.4%	-4.1%	50.1µM*	2.9%	-85.1%	?
OCC(CO)(CO)NCC(O)CNC(CO)(CO)CO	.	.	.	.	20.3%	.
CC1OCCC1=O (centres undefined)	.	.	.	.	8.5%[176 µM]	.
O=C(NCc1ncc(-c2ccccc2)o1)c1cccc(F)c1	.	.	.	.	-27.8%	.
COc1ccc(C2COc3cc(O)ccc3C2)c(OC)c1O (centres undefined)	-12.3%	-5.4%	2.8%	4.1%	35.5µM*	2.7%
N#C/C(=C/c1ccccc1)C(=O)Nc1ccc(N2CCOCC2)cc1	.	.	.	.	2.51µM*	.
COc1cccc(-c2nc(-c3nc4ccccc4s3)cs2)c1OC	.	.	.	.	5.01µM*	.
CCn1c(=O)n(CCC(=O)N(C)CC(=O)Nc2ccccc2Br)c2ccccc21	.	.	.	.	-0.5%	.
COc1cc2c(cc1OC)C(=O)C(Br)CC2 (centres undefined)	-7.3%	28.2µM*	44.7µM*	10.9%	.	14.1µM*
OCc1ccc(O)c2ncccc12	-1.8%	0.9%	-10.0%	12.9%[15.6 µM]	?	-9.9%
COc1cc(NC(=S)NCCC(c2ccccc2)c2ccccc2)cc(OC)c1	89.1µM*	-8.4%	59.6%	5.1%	?	?
Cc1oc(-c2ccccc2)nc1CC(=O)Nc1cc(F)ccc1F	.	.	.	.	-6.4%	.
COc1cccc(NC(=O)CSC2=C(C#N)C(c3ccc(C(C)C)cc3)C3=C(CCCC3=O)N2)c1 (centres undefined)	.	.	.	.	51.2%	.
Cc1ccc(-c2cc(C(=O)OCC(=O)N(C)c3c(N)n(Cc4ccccc4)c(=O)[nH]c3=O)c3ccccc3n2)o1	-18.5%	7.1%	-7.2%	-7.7%	7.08µM*	-19.8%
CN(C)CCNC(=O)CCCNc1nc(Cl)nc2nc[nH]c12	.	.	.	.	2.2%	.
S=c1[nH]nc(-c2c[nH]c3ccccc23)o1	9.0%	-1.0%	-22.1%	2.3%	?	-21.0%
Cc1nc(SCc2nc3ccccc3[nH]2)c2oc3cc(Br)ccc3c2n1	15.5%	-22.1%	-1.8%	8.3%	-4.6%	.
COc1cc2ccccc2cc1C(=O)NC(=S)Nc1cccc(C(=O)O)c1	?	13.1%	44.7µM*	10.2%	?	-25.0%
O=[N+]([O-])c1ccc(N=Nc2ccc(O)cc2O)cc1	-4.4%	-7.4%	-10.4%	1.4%	?	-12.0%
Cc1ccc(C)c(/C(O)=C2\C(=O)C(=O)N(c3nnc(C)s3)C2c2ccc(C(C)C)cc2)c1 (centres undefined)	.	.	.	.	44.7µM*	.
CN(Cc1ccc(Br)cc1)S(=O)(=O)c1ccc2c(c1)CCC2	.	.	.	.	-7.1%	.
C=CCn1c(NS(=O)(=O)c2ccccc2)c(S(=O)(=O)c2ccc(C)cc2)c2nc3ccccc3nc21	4.0%	?	?	-7.0%	0.7%	28.2µM*
Cc1ccccc1CN1CCN(C(=O)c2ccc3ccccc3n2)CC1	.	.	.	.	-23.9%	.
Cc1ccc(-c2cc(C(=O)NCCO)c3ccccc3n2)cc1	.	.	.	.	18.0%	.
CC1CCc2c(nc3ccc4ccccc4c3c2-c2cccc(O)c2)C1 (centres undefined)	.	.	.	.	4.47µM*	.

Compound activity as filed in PubChem.
